Data reported in PubChem BioAssay AID588683 (Broad Institute, 2011).
Entries with a potency or affinity are not part of this list.

Target: Kelch-like ECH-associated protein 1 (Homo sapiens) + Nuclear factor erythroid 2-related factor 2 (Homo sapiens) (UniProt Q14145+Q16236)
Experiment: disruptors of Keap1 binding to Nrf2 peptide – biochemical, fluorescence polarization, cherry-picked samples, dose response (AID 588683);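 note: Kelch domain of Keap1 binding a fluorescein-labelled 9mer Nrf2 peptide; more negative means stronger inhibition of peptide binding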
Conditions: plate reader; series mostly up to 26 µM; activity change, negative = inhibition: at the top concentration; call rule not given here

Chain of Kelch-like ECH-associated protein 1 (Homo sapiens) + Nuclear factor erythroid 2-related factor 2 (Homo sapiens) (Q14145 whole entry, looked up, the tested form may be a part): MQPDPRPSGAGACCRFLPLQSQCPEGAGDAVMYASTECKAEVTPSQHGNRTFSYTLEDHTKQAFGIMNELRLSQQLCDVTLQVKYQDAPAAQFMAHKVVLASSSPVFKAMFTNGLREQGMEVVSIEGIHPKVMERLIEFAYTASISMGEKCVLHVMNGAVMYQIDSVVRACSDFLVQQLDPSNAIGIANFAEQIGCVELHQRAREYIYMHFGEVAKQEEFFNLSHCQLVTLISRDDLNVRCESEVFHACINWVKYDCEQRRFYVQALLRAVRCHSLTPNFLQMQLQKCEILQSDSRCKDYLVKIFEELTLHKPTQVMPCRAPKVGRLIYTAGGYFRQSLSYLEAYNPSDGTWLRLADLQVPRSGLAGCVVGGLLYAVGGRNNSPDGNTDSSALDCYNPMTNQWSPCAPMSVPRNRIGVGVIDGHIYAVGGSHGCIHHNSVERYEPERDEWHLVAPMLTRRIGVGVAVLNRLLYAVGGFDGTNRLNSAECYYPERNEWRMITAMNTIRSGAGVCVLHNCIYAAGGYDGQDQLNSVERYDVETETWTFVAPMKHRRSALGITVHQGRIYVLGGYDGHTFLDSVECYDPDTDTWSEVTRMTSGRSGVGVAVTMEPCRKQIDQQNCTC
Chain of Kelch-like ECH-associated protein 1 (Homo sapiens) + Nuclear factor erythroid 2-related factor 2 (Homo sapiens) (Q16236 whole entry, looked up, the tested form may be a part): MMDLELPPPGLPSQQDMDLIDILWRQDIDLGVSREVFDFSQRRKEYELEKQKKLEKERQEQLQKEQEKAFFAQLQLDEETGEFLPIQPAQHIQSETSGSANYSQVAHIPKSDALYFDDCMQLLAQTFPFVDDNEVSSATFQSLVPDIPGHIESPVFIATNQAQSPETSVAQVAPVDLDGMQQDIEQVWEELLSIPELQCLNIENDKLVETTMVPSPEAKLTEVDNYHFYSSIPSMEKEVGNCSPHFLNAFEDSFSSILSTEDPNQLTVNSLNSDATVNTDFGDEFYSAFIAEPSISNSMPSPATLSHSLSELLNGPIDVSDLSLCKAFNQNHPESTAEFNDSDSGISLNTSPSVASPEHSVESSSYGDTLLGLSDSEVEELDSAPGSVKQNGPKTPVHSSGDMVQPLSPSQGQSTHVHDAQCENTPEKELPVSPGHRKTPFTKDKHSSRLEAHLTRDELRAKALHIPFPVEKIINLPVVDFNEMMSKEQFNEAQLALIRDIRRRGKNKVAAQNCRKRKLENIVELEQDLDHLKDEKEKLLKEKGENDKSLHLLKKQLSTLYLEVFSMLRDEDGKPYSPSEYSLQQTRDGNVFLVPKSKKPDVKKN

Activity change, negative = inhibition, inactive:
Nc1nc(SCC(=O)Nc2cc(C(F)(F)F)ccc2N2CCOCC2)n[nH]1 -1.61%, COc1ccc(C2OC34CCCCC3C(C#N)(C#N)C2(C#N)C(=N)O4)cc1 (stereo not given) -9.26%, CC1(C)CC(=O)C2=C(C1)OC(N)=C(C#N)C2c1ccccc1[N+](=O)[O-] (stereo not given) -23.5%, Oc1cc(NCCN2CCOCC2)cc2cccnc12 -2.56%, COc1ccc(-c2cc(C(F)(F)F)c3c(N)c(C(=O)NCCSC)sc3n2)cc1 11.6%, Oc1[nH]c2ccccc2c1N=Nc1ccccc1 -5.01%, Clc1ccc(C2=CC(c3ccco3)n3ncnc3N2)cc1 (stereo not given) -20.5%, O=C(Nn1cnnc1)c1ccc(Cl)c(Cl)c1 4.89%, CC1(C)CC(=O)C(N=Nc2c(F)cccc2F)=C(O)C1 1.16%, O=C1CC(Cc2ccc(Cl)cc2)C(=O)N1c1cc(Cl)ccn1 (stereo not given) 2.69%, CCCCC1OC23CCCCC2C(C#N)(C#N)C1(C#N)C(=N)O3 (stereo not given) -8.61%, COC(=O)c1cc(C)nc2c1c(C)nn2-c1ccccc1 -5.13%, CCOC(=O)c1c(NC(=O)CN2CCN(S(=O)(=O)c3cc(Cl)ccc3Cl)CC2)sc(C(=O)N(C)C)c1C -10.3%, CCCC1OC23CCCCC2C(C#N)(C#N)C1(C#N)C(=N)O3 (stereo not given) -1.32%, O=C(CCN1C(=O)/C(=C/c2ccco2)SC1=S)Nc1ccc(O)cc1C(=O)O 4.28%, COc1ccc(C=Nc2cccnc2N)cc1 -5.56%, O=C(COC(=O)c1ccc([N+](=O)[O-])s1)Nc1cccc(S(=O)(=O)NC2=NCCCCC2)c1 -14.6%, CCCN1CNC(=S)N(c2cc(C)ccc2C)C1 -10%, C=CCn1cccc(C(=O)Nc2ccc(OC)c(Cl)c2)c1=O -2.59%, C=CCOC(=O)C1=C[C@H](c2csc3ccccc23)C[C@H](OCc2ccc(CO)cc2)O1 -4.86%
